# Compounds with a hit are over-represented: about 1.5% of the library has one in this group of screens.
# MCL1 BIM primary: inhibitors of human MCL1 binding to BIM-BH3 peptide | GST-MCL1 / FITC-Bim-BH3 fluorescence polarization | Q07820 | inhibition, % at 10.9 µM | AID 2057 | actives 0.68% (n = 320,000);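 active = inhibition above the mean inhibition of all tested compounds plus 3 SD, set per campaign, cut at about 40% in these data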;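 also: higher means more loss of mP so more displacement of Bim peptide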
# E coli Lon inh: E. coli protease La inhibition. purified E. coli Lon protease, fluorescence polarization. inhibition, % at 7.94 µM. P0A9M0. actives 0.42% (n = 360,000); in the data active = inhibition above about 13%, passing the limit was not always enough
# MEX-5 binding: C. elegans MEX-5 TCR-2 RNA binding activity; Q9XUB2; MEX-5/FITC-TCR2 RNA binding, fluorescence polarization; active compounds read low; activity score (negative = inhibition of binding), % at 10 µM; actives 0.38% (n = 300,000);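 active = inhibition past about -25% in most replicates, and total fluorescence under double the plate's negative control median, limit read from the data; inconclusive = replicates evenly split on the limit, or fluorescence at least double controls; inactive = too little inhibition in most replicates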
# EBV gp42 inh: EBV gp42 inhibition; Q1HVG2; Fluorescence polarization binding assay, mP read-out; inhibition, % (tested at 21.74 µM); actives 0.42% (n = 220,000); AID 1085; in the data active = inhibition above about 50%
# GLD-1 RNA inh: GLD-1-TGE RNA interaction inhibition (C. elegans) | purified GLD-1 + fluorescein TGE RNA, fluorescence polarization | Q17339 | inhibition, % at 5.96 µM | actives 0.44% (n = 320,000) | AID 2280;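 active = percent inhibition above a per-plate cutoff, the plate mean of test compounds plus 3 SD, cut at about 30% in these data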
# Bcl-xL primary: inhibitors of human Bcl-xL. Q07817. GST-Bcl-xL / FITC-Bim BH3 peptide fluorescence polarization. inhibition, % at 10.9 µM. actives 0.7% (n = 320,000);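 active = inhibition above the mean of all tested compounds plus 3 SD, cutoff set per campaign, cut at about 30% in these data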;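 also: inhibitors lower millipolarization by displacing the labeled peptide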
# A number is an active result; n = inactive; u = inconclusive; x = not tested or not shown; + = active, no number.
SMILES,MCL1 BIM primary,E coli Lon inh,MEX-5 binding,EBV gp42 inh,GLD-1 RNA inh,Bcl-xL primary
CCC(Oc1ccccc1)C(=O)Nc1ccccn1 (stereo not drawn),n,n,-34.6,n,n,n
O=C(NCc1ccco1)Nc1ccc(OC(F)(F)F)cc1,n,n,n,n,n,30
O=C(CSc1nc2ccccc2n1CCc1ccccc1)c1ccc(O)c(O)c1,x,n,x,72,x,x
CCn1cc(C(=O)NCc2ccccn2)c(=O)c2cc(S(=O)(=O)N3CCCCC3)ccc21,x,x,-71.9,110.7,x,x
Cn1cc(/C=N/n2cnc3scc(-c4ccc(Cl)cc4)c3c2=O)c2ccccc21,n,n,-28,n,n,n
Cc1cccc(-n2c(C)cc(C=C3C(=O)c4ccccc4C3=O)c2C)c1,n,n,-31,n,n,n
CCOc1ccc(C(=O)Nc2ccccc2N2CCN(C(=O)c3ccccc3)CC2)cc1[N+](=O)[O-],n,n,n,x,n,n
Cc1c(C(=O)NNC(=S)Nc2ccc(S(N)(=O)=O)cc2)oc2ccccc12,n,n,n,x,n,n
Cc1cc(C)nc(SCC(=O)Nc2sc3c(c2C#N)CCC(C)C3)n1 (stereo not drawn),n,n,n,x,n,n
CCn1c(SCC(=O)N2CCCC2)nc2c1c(=O)n(C)c(=O)n2C,n,n,n,n,n,51.8
Cc1ncc(CO)c(/C=N/Nc2ccc(C(F)(F)F)cn2)c1O,43.3,n,n,x,n,39.6
COc1ccc(NC(=O)NCc2ccccn2)c(OC)c1,n,n,n,x,n,n
C=CCN(C(=O)CCC(=O)Nc1cc(C)on1)C(C(=O)NC1CCCC1)c1ccc(OC)cc1OC (stereo not drawn),n,n,n,x,n,n
NC(=O)c1c(NC(=O)Cn2nc(C(=O)O)c3ccccc3c2=O)sc2c1CCCC2,n,n,n,52.8,n,n
CC(=O)NC(Cc1cccc(F)c1)C(=O)NC1CCN(C(=O)Nc2ccccc2)CC1 (stereo not drawn),n,n,n,x,n,n
O=C(Cc1cccs1)NCCc1ccc(Cl)cc1,n,n,n,x,n,n
O=C(NC12CC3CC(CC(C3)C1)C2)c1ccc(-c2ccccc2Cl)o1,n,19,n,n,n,n
Cc1ccc(S(=O)(=O)NC2CC(C)(C)NC(C)(C)C2)cc1C,n,n,n,x,n,n
CCOc1cc(S(=O)(=O)NCc2ccncc2)ccc1Cl,n,n,n,n,n,n
CC(C)OC(=O)c1c2nc3ccccc3nc2n2c1[nH]c(=O)c1ccccc12,n,x,n,n,48,n
Cc1nn(-c2ccccc2)c(N2CCCC2)c1/C=C1\N=C(c2ccccc2)OC1=O,n,n,n,117,n,n
Cc1cc(C(F)(F)F)c(C#N)c(SCC(=O)Nc2nc3ccccc3s2)n1,n,n,n,n,n,37
CC(OC(=O)c1cnc(Cl)c(Cl)c1)C(=O)NCc1ccccc1 (stereo not drawn),n,n,x,x,n,n
NC(=O)[C@@H]1CCCN1Cc1c(C(=O)N2CCc3ccccc3C2)nc2ccc(Cl)cn12,43,n,-32,x,36,41
COc1ccc(N)c2c1C(=O)c1ccccc1C2=O,n,n,n,n,n,n
SMILES,MCL1 BIM primary,E coli Lon inh,MEX-5 binding,EBV gp42 inh,GLD-1 RNA inh,Bcl-xL primary
CCc1nnc(NC(=O)C2CCCN2C(=O)Nc2ccccc2)s1 (stereo not drawn),n,n,n,n,n,n
Nc1cccc(Nc2ccccc2)c1,n,n,n,n,n,50
O=C1C2=C(SCCS2)C(=O)N1c1ccccc1,n,n,-45.4,n,n,n
c1cc2c(cc1NC1CCCCCC1)OCO2,47,n,n,x,n,34
CCOc1ccc(N)c(SSc2cc(OCC)ccc2N)c1,n,n,n,x,n,n
CCCCC1(Cc2cccc([N+](=O)[O-])c2)C(=O)N(c2ccccc2)N(c2ccccc2)C1=O,n,n,n,n,n,n
O=C(NCCc1ccccc1)c1c[nH]c2ccccc2c1=O,x,n,x,x,x,x
CCOc1ccc(N=Nc2c(=O)[nH]n3c(=O)cc(C)[nH]c23)cc1,n,n,-51.0,n,n,n
COc1cccc(C(=O)N2CCC(C(=O)NCc3ccco3)CC2)c1,n,n,n,x,n,n
CCOC(=O)c1sc(-c2ccc(C(F)(F)F)cc2)nc1O,n,n,n,n,n,36
Cc1cccc(S(=O)(=O)N(C)C[C@H]2OCc3cn(nn3)CCCC(=O)N([C@@H](C)CO)C[C@@H]2C)c1,x,n,x,x,x,x
COc1ccc(CCn2c(=N)c(C(=O)NCc3ccco3)cc3c(=O)n4ccccc4nc32)cc1OC,x,n,x,x,x,x
COCCn1c(=N)c(C(=O)NCc2ccco2)cc2c(=O)n3cc(C)ccc3nc21,69,n,n,n,56,72
Nc1nc(C(F)(F)F)cc(=O)n1N,n,n,n,n,n,n
CCOC(=O)C(=Cc1ccc(-c2ccsc2C(=O)OC)o1)C(=O)OCC,n,n,n,n,n,n
CCCCNC(=O)CN1C(=O)c2cccc(N)c2C1=O,x,n,n,62.5,x,x
O=[N+]([O-])c1ccc(O)c2cccnc12,48,n,n,n,n,44
O=[N+]([O-])c1nn(-c2ccc3c(c2)OCCO3)n(O)c1=NCc1ccc(F)cc1,n,n,n,n,n,n
CCCOC(=O)C1=C(C)N(C)C(=O)NC1c1cc2c(cc1[N+](=O)[O-])OCO2 (stereo not drawn),45.2,n,n,n,n,42.5
CCCc1cc(=O)n2[nH]c(-c3ccc(Cl)cc3)cc2n1,n,n,n,x,n,n
COc1ccc(/C=C2\SC(=S)N(CCCC(=O)Nc3ccccn3)C2=O)cc1OC,n,n,n,75.9,n,n
CCOC(=O)N1CC=C2C(C#N)=C(N)C(C#N)(C#N)[C@H](c3ccsc3)[C@H]2C1,n,n,u,n,n,41
O=C(Cc1ccccc1)NCC(=O)N/N=C/c1ccc(C(=O)O)cc1,n,n,n,x,n,n
CCOC(=O)/C(C#N)=C/c1cc2ccccc2nc1N1CCCCC1,n,n,-39,60,n,n
COC(=O)CCCC1=CC2=CC(=O)C(C)(O)C(=O)C2=CO1 (stereo not drawn),n,x,-39,x,n,n
COc1ccccc1N(CC(=O)NC1CCCC1)C(=O)CCC(=O)Nc1cc(C)on1,n,n,n,n,n,n
Cc1c(C=O)c(Cl)n(C)c(=O)c1C#N,n,n,n,n,n,37
CC1CCc2sc(C(=O)NN)cc2C1 (stereo not drawn),n,n,n,n,72,n
COc1ccc(C2=Nn3c(nnc3-c3ccco3)SC2)cc1,n,n,n,n,n,n

# Compound activity as filed in PubChem BioAssay.
